Screens as filed in PubChem BioAssay.
A selection: hits, their analogues and other compounds. The true share with any hit is near 4%.
AF4-AF9 inh: inhibitors of AF4 peptide binding to AF9, primary screen, biochemical, AlphaScreen, biotin-AF4 peptide, FLAG-AF9, single point | Protein AF-9 (Homo sapiens), P42568 | inhibition, % at 10 µM | hit rate 0.47% among 350,000 | AID 651704, 2012;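 active means every replicate reaching a set inhibition limit, whatever the replicate mean, cut at about 25% in these data; inconclusive means mean inhibition reaches that limit but some replicates miss it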
FGF22 binding: binders of human FGF22 protein, primary screen, FGF22 synaptogenesis inhibitor project, biophysical, thermal shift, single point; Fibroblast growth factor 22 (Homo sapiens), Q9HCT0; recombinant FGF22 thermal shift, SYPRO orange fluorescence; percent of sucrose octasulfate shift, DMSO zero; activity (Tm shift, normalised), % at 9.99 µM; hit rate 1.5% among 340,000; AID 651658, 2012;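 active means mean Tm shift, scaled 0 neutral to 100 positive control, at about 1.3% or above, every replicate too, limit read from the data; inconclusive means no clear call, values can overlap the other calls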
Target sequence (Q9HCT0 whole entry, looked up): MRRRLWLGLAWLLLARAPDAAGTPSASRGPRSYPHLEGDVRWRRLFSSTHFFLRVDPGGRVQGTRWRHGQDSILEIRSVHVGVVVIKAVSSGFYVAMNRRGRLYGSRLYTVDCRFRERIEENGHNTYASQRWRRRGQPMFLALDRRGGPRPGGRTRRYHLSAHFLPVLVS
ERAP1 HTS inh: human ERAP1 aminopeptidase inhibitors, primary screen, biochemical, single point, plate reader | AID 652197, 2013 | recombinant ERAP1, Leu-AMC fluorescence, 60 min | hit rate 0.15% among 340,000 | inhibition, % at 10.7 µM;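 active means mean replicate inhibition of at least 30%, or all replicates individually reaching that 30% level; inactive means mean below 30% and not every replicate reaching it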
DENV2 CPE: inhibitors of DENV2 cytopathic effect, primary screen, cell-based, plate reader, single concentration; DENV2-infected cells, cytopathic effect rescue; hit rate 1.7% among 350,000; CPE inhibition, % at 9.99 µM; in the data active means CPE inhibition above about 20%, passing the limit was not always enough; inconclusive means no clear call, values can overlap the other calls; tested in BHK-21 cells
RAD52 inh: RAD52 DNA annealing inhibitors, primary screen, biochemical, FRET, single point, set 2; DNA repair protein RAD52 homolog (Homo sapiens), P43351; recombinant RAD52 DNA annealing, FRET fluorescence; inhibition, % at 18.7 µM; hit rate 0.46% among 360,000;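 active means every replicate showing at least 50% inhibition; inconclusive means mean inhibition at least 50% but not in every replicate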
Target sequence (P43351 whole entry, looked up): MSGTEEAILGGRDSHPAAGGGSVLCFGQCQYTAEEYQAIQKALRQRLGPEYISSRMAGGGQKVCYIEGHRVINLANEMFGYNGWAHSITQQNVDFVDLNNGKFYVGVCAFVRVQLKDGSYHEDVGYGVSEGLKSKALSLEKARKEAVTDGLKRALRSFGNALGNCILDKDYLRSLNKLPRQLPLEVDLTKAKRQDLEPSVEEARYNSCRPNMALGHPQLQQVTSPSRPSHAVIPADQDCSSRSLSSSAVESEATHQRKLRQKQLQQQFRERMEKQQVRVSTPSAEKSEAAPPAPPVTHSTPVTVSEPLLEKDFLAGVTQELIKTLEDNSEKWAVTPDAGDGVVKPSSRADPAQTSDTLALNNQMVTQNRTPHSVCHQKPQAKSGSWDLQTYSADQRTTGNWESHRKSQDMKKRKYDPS
Large screens that a line does not name were inactive; ! = a repeat was not active.

O=C(C[C@H]1C(=O)N(Cc2ccccc2)C[C@@H]1Cc1ccccc1)Nc1ccc(Br)cc1	DENV2 CPE 25.6
COC(=O)c1ccc(Nc2cc(C)nc3ccccc23)cc1	DENV2 CPE inconclusive
Cc1cc(O)c2c(c1)C(=O)c1cccc(O)c1C2=O	none
CC(C)(C)C(=O)/C=c1\s/c(=C\c2ccc(-c3ccc([N+](=O)[O-])cc3)o2)c(=O)n1CC(=O)NC(N)=O	FGF22 binding 43.9
O=C(C[C@H]1CC[C@H]2[C@@H](COC[C@H](O)CN2Cc2ccccc2)O1)NCc1ccccc1Cl	none
O=[N+]([O-])c1ccc2c(c1)/C(=N\O)c1ccccc1-2	none (no result: ERAP1 HTS inh)
Cc1[nH]c(=O)[nH]c(=O)c1Cc1cccc2ccccc12	FGF22 binding 43.3 (no result: DENV2 CPE)
O=C(NCc1ccccc1)[C@H]1CCCN1C(=O)[C@H]1CCCN1C(=O)c1ccc(Cl)cc1	DENV2 CPE 44.3
CO[C@@H]1CN(C)C(=O)c2ccc(NC(C)=O)cc2OC[C@H](C)N(C(=O)C2CCOCC2)C[C@H]1C	none
C(=N\N1CCN(Cc2ccccc2)CC1)/c1ccccc1	none (no result: ERAP1 HTS inh)
O=C(NCCO)c1cc2c([nH]c3ccccc32)c(-c2ccccc2)n1	none
O=C(C[C@H]1CC[C@@H](NC(=O)C2CC2)[C@H](CO)O1)NC1CCC1	none
CCCC(=O)Nc1ccc2c(c1)C(=O)N(C)C[C@@H](OC)[C@@H](C)CN(Cc1ccc(-c3ccccn3)cc1)[C@H](C)CO2	DENV2 CPE 27
CC(=O)Nc1cccc(C(=O)OC(C)C(=O)NC(=O)NC2CCCCC2)c1 (centres undefined)	DENV2 CPE 23.2
O=C1CNC[C@H]2[C@H](c3ccc(-c4ccccc4F)cc3)[C@@H](CO)N12	DENV2 CPE 37.0 (no result: FGF22 binding)
COc1cccc(S(=O)(=O)N(C)C[C@H]2Oc3cc(C#CCC(C)C)ccc3S(=O)(=O)N([C@@H](C)CO)C[C@H]2C)c1	DENV2 CPE 44
Fc1ccc(N2CCN(C3=Nc4cccc5cccc3c45)CC2)cc1	AF4-AF9 inh 32
CN1[C@@H]2Cn3c(ccc(-c4ccccc4)c3=O)[C@H]1[C@@H](C(=O)NCCc1ccccc1)[C@@H]2CO	DENV2 CPE inconclusive (no result: FGF22 binding, ERAP1 HTS inh, RAD52 inh)
C[C@H]1c2cccc(O)c2C(O)=C2C(=O)C3(O)C(O)=C(C(N)=O)C(=O)[C@@H](N(C)C)[C@@H]3[C@@H](O)[C@@H]21 (some centres undefined)	none
C/C(CC(=O)Nc1ccc(C)c(Cl)c1)=N\NC(=O)Cc1cnc(N)s1	FGF22 binding 43
O=C(O)[C@@H]1CCCN1C(=O)c1ccccc1N1C(=O)[C@@H]2Cc3c([nH]c4ccccc34)C(c3cccc(Cl)c3)N2C1=O (some centres undefined)	ERAP1 HTS inh 32.7
Cc1noc(C)c1NC(=O)Nc1cccc2c1O[C@H](CN(C)Cc1ccc(-c3ccccc3)cc1)[C@H](C)CN([C@H](C)CO)C2=O	DENV2 CPE inconclusive
CCCCNC(=O)C[C@@H]1C[C@@]2(C(=O)OC)CCCCC=C2N(CCC2=CCCCC2)C1=O	DENV2 CPE 80
CCCCN1C[C@H](Cc2ccccc2)[C@@H](CC(=O)NCc2ccc(OC)cc2)C1=O	DENV2 CPE 48.0
Cc1noc(C)c1NC(=O)Nc1cccc2c1O[C@H](CN(C)Cc1ccc(C(F)(F)F)cc1)[C@@H](C)CN([C@@H](C)CO)C2=O	none
CN(C)CCCNC(=O)C[C@H]1C[C@H](C(=O)N2CCCCC2)[C@@]2(C)c3[nH]c4cc(-c5ccco5)ccc4c3CCN2C1=O	none (no result: ERAP1 HTS inh)
c1ccc(-c2cc3c(N4CCN(c5ccccc5)CC4)ncnc3s2)cc1	none
C[C@@H]1CCCCO[C@H](CN(C)Cc2ccc(C(F)(F)F)cc2)[C@@H](C)CN([C@H](C)CO)C(=O)c2cc(NC(=O)CCCCCC(=O)Nc3ccccc3N)ccc2O1	none
CCCCC[C@H]1CN(CCc2ccccc2)C(=O)[C@@H]1CC(=O)NCc1ccc(OC)cc1	DENV2 CPE 24.0
CCCNC(=O)N1CC2(CCN(CC3CC3)CC2)c2c(n(C)c3cc(OC)ccc23)[C@H]1CO	none
Cc1cc(Cl)c2oc(C(=O)N(C)CCCCN3CCOCC3)c(C)c2c1	DENV2 CPE 22.2
COc1cccc(-c2ccc3c(c2)[C@@H]2[C@@H](CCN2C(=O)c2ccccc2F)[C@@H](CO)N3C)c1	RAD52 inh 69.4
CC=Cc1ccc2n(c1=O)C[C@H]1[C@H](CO)[C@@H](C(=O)NC3CCC3)N(Cc3ccncc3)[C@@H]21 (mixture of isomers)	none (no result: FGF22 binding)
COc1ccc(CN2C[C@@H](O)COC[C@H]3O[C@H](CC(=O)NCc4ccncn4)CC[C@@H]32)cc1	none
O=C(C[C@H]1C[C@H](C(=O)N2CCCCC2)[C@@]2(CCc3ccccc3)c3[nH]c4ccc(Cl)cc4c3CCN2C1=O)NCc1cccc(C(F)(F)F)c1	FGF22 binding 34 (no result: ERAP1 HTS inh)
O=C(C[C@H]1CC[C@H]2[C@@H](COC[C@@H](O)CN2Cc2ccc3c(c2)OCO3)O1)N1CCOCC1	none
C[C@@H]1CCCCO[C@@H](CN(C)S(=O)(=O)c2cccs2)[C@@H](C)CN([C@H](C)CO)C(=O)c2cc(NC(=O)Nc3cccc4ccccc34)ccc2O1	none (no result: AF4-AF9 inh, ERAP1 HTS inh, RAD52 inh)
O=S(=O)(NC1CCN(Cc2ccc(OCCO)cc2)CC1)c1cc(Cl)ccc1Cl	none
CN(C)CC(=O)N1CC[C@@H]2[C@H]1c1cc(-c3ccccc3F)ccc1N(C)[C@@H]2CO	DENV2 CPE 49 (no result: AF4-AF9 inh, ERAP1 HTS inh, RAD52 inh)
O=C(Nc1ccc(F)cc1)N1[C@@H]2CNC[C@H]1C2c1ccc(-c2ccc(F)cc2)cc1 (some centres undefined)	RAD52 inh 51 (no result: FGF22 binding)
Cc1cc(C)c(C(=O)COC(=O)c2cccnc2Cl)c(C)c1	FGF22 binding 43
C/C=C/C=C/C(=O)N1CC2(CC(c3cccc(NC(=O)/C=C/C)c3)=NO2)C[C@@H]1C(N)=O (some centres undefined)	DENV2 CPE 29.4
CCCCc1nc(SCCN2CCOCC2)c2c(=O)n(C)c(=O)n(C)c2n1	FGF22 binding 43
CN1C=C/C(=C\c2cc[n+](C)c3ccccc23)c2ccccc21	AF4-AF9 inh 56, ERAP1 HTS inh 80, RAD52 inh 79
O=C(CSc1ccc2ccccc2n1)NCc1ccc2c(c1)OCO2	FGF22 binding 43.0
O=C(C1CCCC1)N1CC2(C1)[C@H](c1ccccc1)[C@H](CO)N2CC1CC1	none
C[C@@H]1CCCCO[C@H](CN(C)C(=O)NC2CCCCC2)[C@@H](C)CN([C@H](C)CO)C(=O)c2cc(NC(=O)NC3CCCCC3)ccc2O1	DENV2 CPE 77.6
COc1ccccc1N1CCN(/N=C/c2ccc(C(=O)O)cc2)CC1	DENV2 CPE inconclusive
